Screening results (PubChem BioAssay)
Most compounds without a hit are left out; they make up all but 2.3% or so of the library.
EBNA-1 inhibitor: EBNA-1 DNA-binding inhibitors, primary screen, biochemical, fluorescence polarization; inhibition, % at 14.8 µM; actives 0.34% (n = 300,000); AID 1950, 2009; in the data active = inhibition above about 28%
bovine MsrA act: bovine MsrA enzyme activators, primary screen, biochemical, absorbance, HTS | purified bovine MsrA, absorbance read-out | activation, % at 10.6 µM | AID 602163, 2012 | actives 0.3% (n = 360,000) | Methionine sulfoxide reductase A (Bos taurus); in the data active = activation above about 7.5%;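 also: 0% = vehicle and 100% = reference activator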
ZTA counter: ZTA (EBV) inhibition in EBNA-1 counter-screen | ZTA-DNA binding, fluorescence polarization | P03206 | inhibition, % at 11 µM | actives 0.15% (n = 320,000) | AID 2234; in the data active = inhibition above about 33%
PP1 counter: PP1-alpha phosphatase inhibitors, primary screen, counter-screen for PP5 inhibitor project, biochemical, fluorescence, OMFP substrate, single point; Serine/threonine-protein phosphatase PP1-alpha catalytic subunit (Homo sapiens), P62136; purified PP1alpha; inhibition, % at 6.7 µM; actives 0.9% (n = 320,000);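 active = inhibition above the mean inhibition of all tested compounds plus 3 SD, computed separately for each screening campaign, cut at about 15% in these data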
Target sequence (P62136 whole entry, looked up): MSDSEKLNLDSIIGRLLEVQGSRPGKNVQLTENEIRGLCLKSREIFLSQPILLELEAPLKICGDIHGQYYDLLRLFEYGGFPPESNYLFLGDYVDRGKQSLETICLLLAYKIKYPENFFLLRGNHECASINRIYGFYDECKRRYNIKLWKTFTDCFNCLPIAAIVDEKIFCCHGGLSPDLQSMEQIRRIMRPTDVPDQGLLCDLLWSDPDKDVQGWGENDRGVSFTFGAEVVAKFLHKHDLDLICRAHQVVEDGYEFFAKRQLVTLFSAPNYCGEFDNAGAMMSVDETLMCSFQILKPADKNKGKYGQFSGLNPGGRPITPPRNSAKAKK
PP5 primary: PP5 phosphatase inhibitors, primary screen, biochemical, fluorescence. inhibition, % at 6.7 µM. Serine/threonine-protein phosphatase 5 (Homo sapiens), P53041. actives 0.18% (n = 320,000). purified PP5c, OMFP substrate fluorescence;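 active = inhibition above the campaign's mean inhibition across all tested compounds plus 3 SD, cut at about 9.5% in these data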;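 also: 0% = DMSO only and 100% = 100 µM cantharidin control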
MsrA inhibitor: bovine MsrA enzyme inhibitors, primary screen, biochemical, absorbance, HTS; AID 651718, 2012; inhibition, % at 15.5 µM; purified bovine MsrA, absorbance read-out; actives 0.75% (n = 360,000);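 also: 0% = vehicle wells with enzyme and 100% = reference inhibitor wells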
MsrA act confirm: bovine MsrA activators, retest, confirmation, biochemical, absorbance, HTS. activation, % at 10.6 µM. AID 602270, 2012. actives 12% (n = 1,000). shares compounds with bovine MsrA act. purified bovine MsrA, absorbance read-out; in the data active = activation above about 4%;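 also: enzyme coupled to thioredoxin and thioredoxin reductase with NADPH; 0% = vehicle wells and 100% = reference activator wells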
MsrA inh confirm: bovine MsrA inhibitors, retest, confirmation, biochemical, absorbance, HTS; shares compounds with MsrA inhibitor; purified bovine MsrA, absorbance read-out; inhibition, % at 15.5 µM; actives 41% (n = 2,300);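 also: coupled to thioredoxin reductase with NADPH and selenocystamine and DMSO as substrate; 0% = vehicle only and 100% = full effect of reference inhibitor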
* = called active by the depositor; . = no result shown. Rule as the data show it, unless noted: active = inhibition above about 4.5%; inactive = the rest.

SMILES	EBNA-1 inhibitor	bovine MsrA act	ZTA counter	PP1 counter	PP5 primary	MsrA inhibitor	MsrA inh confirm	others
S=c1nccc(-c2ccc(Cl)cc2)[nH]1	8	8.3*	-3	-3	1	1	.	MsrA act confirm=4
CC/C(=N/NC(=O)c1ccc(Br)o1)c1ccc(Cl)cc1	-5	8.3*	-5	5	1	0	.	MsrA act confirm=0
Cc1nnc(N/N=C/c2ccc(Br)cc2)n1N	-9	34*	-6	-5	2	0	.	MsrA act confirm=-2
O=C1NC[C@@H](CCCCN2C[C@H](Cc3ccc(O)cc3)N(Cc3ccccc3)C(=O)C2=O)N(CCC2CCCCC2)C1=O	.	-2	.	.	.	1	.
O=C(COC(=O)/C=C/c1ccc([N+](=O)[O-])cc1)NNC(=O)c1ccccc1	.	-5	.	.	.	0	.
Cc1nc2ccccn2c1-c1ccnc(=S)[nH]1	-1	8.8*	-8	-3	-1	3	.	MsrA act confirm=0
O=c1oc2ccccc2c2c1cnc1ccccc12	.	-2	.	.	.	16*	15*
Cc1ccc(C(=O)OC(C)C(=O)Nc2ccc(S(N)(=O)=O)cc2)cc1S(=O)(=O)N1CCOCC1 (configuration not stated)	-2	-1	-9	5	0	0	.
COC(=O)C1=C(C)N(Cc2ccccc2C(F)(F)F)C(=NCc2ccc(OC)cc2)NC1c1ccccc1C(F)(F)F (configuration not stated)	.	.	.	.	.	-1	.
Cc1cc(N2CCOCC2)ccc1/C=C1\NC(=O)N(CC(=O)Nc2ccc(F)cc2)C1=O	15	-3	-15	9	2	5.6*	1
O=c1oc2ccc(C#CC3(O)CCCCC3)cc2cc1-n1cc(C2(O)CCCCC2)nn1	.	8.6*	-2	-2	0	-1	.	MsrA act confirm=-1
COC(=O)[C@@]12C[C@@H](CC(=O)N3CCN(C(=O)c4ccco4)CC3)C(=O)N(CCc3ccc(OC)c(OC)c3)C1=CCC(C)(C)C2	.	.	.	.	.	-2	.
CN1CCN(Cc2cn[nH]c2-c2ccc(F)cc2F)[C@@H](c2ccccc2)C1	-4	-8	14	4	1	1	.
Cc1ccccc1-n1ncc2c([N+](=O)[O-])cc([N+](=O)[O-])cc21	-7	1	3	0	6	5.6*	3
CC1(Cc2ccc(OC(F)(F)F)cc2)C(=O)Nc2ccc(S(=O)(=O)NC3CCCCC3)cc21 (configuration not stated)	.	20*	.	.	.	-1	.	MsrA act confirm=1
O=[N+]([O-])c1ccc(SNc2ccccc2)c([N+](=O)[O-])c1	.	-4	.	.	.	2	.
CN(Cc1ccccc1)C(=O)c1csc([C@H]2C[C@H](O)[C@@H](CO)O2)n1	.	-1	.	.	.	-1	.
c1ccc(-c2nc(NC3CC3)nc(-n3ccnc3)n2)cc1	6	14*	11	-4	4	0	.	MsrA act confirm=-2
Cc1c(NC(=O)C(C)N2CC(C)OC(C)C2)c(=O)n(-c2ccccc2)n1C (configuration not stated)	19	2	15	3	2	1	.
CCOC(=O)c1ccc(NC(=O)CN2CCN(C(=O)C3CCCO3)CC2)cc1 (configuration not stated)	3	-3	18	-5	-2	0	.
CCc1ccc(NC(=O)CSc2nnc(COc3ccc4c(c3)CCCC4)o2)cc1	2	11*	0	3	-1	0	.	MsrA act confirm=-2
COc1ccc(CCC(=O)Nc2nnc(C(F)(F)F)s2)cc1	7	-2	3	0	2	-1	.
COc1ccc(/C=N/NC(=O)c2cccnc2)cc1CN1CCc2cc(OC)c(OC)cc2C1C (configuration not stated)	-2	16*	-10	-3	1	3	.	MsrA act confirm=-2
COc1cccc2c(=O)cc(C)n(CC(=O)Nc3ccc(C)c(C)c3)c12	-16	9.4*	-5	-2	3	0	.	MsrA act confirm=0
COC(=O)[C@]12C[C@H](CC(=O)NCCCCc3ccccc3)C(=O)N(CCC3=CCCCC3)C1=C[C@H](C(C)(C)C)O[C@@H]2C	.	.	.	.	.	0	.
